Arbovirus inh = antivirals against arbovirus infection, primary screen, cell-based, full library, 10K replicate subset; inhibition, % at 10 µM; arbovirus infection cell-based antiviral screen; AID 1251, 2008; hit rate 0.37% among 200,000; in the data active = inhibition above about 30%
WT yeast gro inh = growth inhibition of WT strain, primary screen, mitochondrial fusion inhibitor project, WT and mutant strains, chemical genetic | mitochondrial fusion phenotypic screen | inhibition, % at 10 µM | hit rate 2.1% among 190,000 | AID 1362, 2008; in the data active = inhibition above about 58%; tested in S. cerevisiae
Lmaj promast = Leishmania major promastigote growth inhibition, primary screen. Leishmania major promastigotes, resazurin fluorescence viability. inhibition, % at 10 µM. hit rate 9% among 200,000. AID 1063, 2008; in the data active = inhibition above about 50%;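 note: promastigotes grown with compound for 44 hours at 28 °C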
CHOP inhibitor = inhibitors of CHOP promoter induction, primary screen, cell-based, unfolded protein response, luciferase reporter | CHO-K1 CHOP-promoter luciferase, tunicamycin-induced, 15-18 h | inhibition, % at 10 µM | hit rate 3.8% among 220,000;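 active = compounds that reduced the stress-induced luciferase reporter signal by more than about 70% of percent inhibition, limit read from the data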;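 note: 0% = tunicamycin plus vehicle and 100% = wells without tunicamycin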
Active calls of the source: *; nt = not tested or not shown. Sampled rows, rich in hits. Any-hit rate of the full collection: about 12%.

SMILES	Arbovirus inh	WT yeast gro inh	Lmaj promast	CHOP inhibitor
CCCCn1c(=N)n(CCOc2ccc(C)cc2)c2ccccc21	-37.8	20.6	96.6*	31.1
Cc1ccc(S(=O)(=O)/N=C2\C(=O)c3ccccc3C([O-])=C2n2cc[n+](CCC(C)C)c2)cc1	-13.7	15.5	88.5*	0.3
CCOc1ccc(S(=O)(=O)Nc2nc3ccccc3nc2N2CCN(C)CC2)cc1	16.3	15.6	100.3*	-13.2
O=S(Cc1cc(Sc2ccccc2)nc(-c2ccccc2)n1)c1ccccc1 (configuration not stated)	-10.8	59.0*	15.1	53.6
OC(COc1c(F)cc(Br)cc1F)CN1CCN(c2ccc(F)cc2)CC1 (configuration not stated)	19.4	42.5	86.6*	58.4
O=C(COc1ccc(-c2ccccc2)cc1)N/N=C/c1cc(O)ccc1Br	-34.3	95.8*	70.1*	81.5*
Cc1ccc2nc(C)c(C(=O)N/N=C/c3ccco3)cc2c1	1.4	16.9	41.0	5.7
CN(Cc1cn[nH]c1-c1ccc(-c2ccccc2)cc1)CC1CCOCC1	nt	nt	nt	-12.8
CCOC(=O)c1ccc(NC(=O)COc2ccc(S(=O)(=O)NC(C)(C)C)cc2)cc1	9.0	3.1	-0.8	21.2
Clc1ccc(SCCCCN2CCOCC2)cc1	-5.8	18.8	96.7*	12.6
CC(NC(=O)CSc1nc(=O)cc(N)n1CCc1ccccc1)c1ccccc1 (configuration not stated)	-1.1	59.3*	-6.6	-0.9
Cc1noc(C)c1S(=O)(=O)N1CCC(C(=O)N2CCN(c3ccc(Cl)cc3)CC2)CC1	-2.3	12.3	68.1*	11.0
CCn1nnc(NC(=O)c2ccc([N+](=O)[O-])o2)n1	-13.7	-11.3	92.5*	-21.1
O=C(O)c1ccc(N/N=C/c2cn(Cc3ccc(F)cc3)c3ccccc23)cc1	nt	nt	nt	4.1
CCC1CCCCN1C(=O)CCc1nnc(Cc2cc(OC)ccc2OC)o1 (configuration not stated)	nt	nt	nt	-7.0
CCc1ccccc1NC(=S)N(Cc1cccs1)C1CCCC1	3.7	71.2*	17.4	17.9
O=C(Nc1cc(S(=O)(=O)N2CCCCC2)ccc1N1CCCCC1)C1CC1	nt	nt	nt	18.4
Cc1nn(C)cc1CN(C)S(=O)(=O)c1cccc([N+](=O)[O-])c1	5.9	-5.0	7.3	-1.1
O=C(/C=C1\NC2(CCCC2)Cc2ccccc21)C(=O)N/N=C/c1ccc(O)c(O)c1	-19.9	7.5	62.2*	54.2
Cc1ccc2nc(N/N=C/c3ccccc3C#N)nc(-c3ccccc3)c2c1	-13.9	14.5	61.7*	46.2
CC1=CC(C)(C)N2C(=O)C3(NCCc4c3[nH]c3ccccc43)c3cc(C)cc1c32 (configuration not stated)	nt	nt	nt	-15.8
CCCCN(CC)CCCNC(=O)c1cc2c(=O)n(C)c3ccccc3c2n1C	20.0	5.6	80.4*	-18.4
Cc1ccc2c(c1)Oc1ccc(NC(=O)CCl)cc1C(=O)N2	-35.0	-45.6	98.5*	107.1*
COc1ccc(S(=O)(=O)NCC2CCCN(C(=O)CC3CCCC3)C2)cc1 (configuration not stated)	-1.5	3.6	8.9	14.6
O=C1CCCCC1C(O)c1ccc(Cl)cc1 (configuration not stated)	nt	nt	nt	10.2
SMILES	Arbovirus inh	WT yeast gro inh	Lmaj promast	CHOP inhibitor
Cn1c(=NC(=O)c2ccccc2[N+](=O)[O-])sc2cccc(F)c21	nt	nt	nt	-11.1
COCCn1nnnc1C(c1cc2cc(OC)ccc2[nH]c1=O)N1CCC(Cc2ccccc2)CC1 (configuration not stated)	-28.1	10.4	50.3*	nt
S=C1NCCOCCOCCOCCOCCNC(=S)NCCOCCOCCOCCOCCN1	4.1	-18.7	1.6	-8.2
O=C(O)c1ccc(-n2cccc2/C=C2/NC(=O)N(c3ccccc3)C2=O)cc1	nt	nt	nt	-1.1
Cc1c(NC(=O)COC(=O)CCC(=O)c2ccc(Cl)cc2)c(=O)n(-c2ccccc2)n1C	6.8	2.2	-9.0	5.8
CC1CCN(c2nc3ccccc3nc2C(C#N)C(=O)OC2CCCCC2)CC1 (configuration not stated)	-5.9	nt	37.1	23.8
CC(NC(=S)NCCN1CCOCC1)C12CC3CC(CC(C3)C1)C2 (configuration not stated)	3.2	-0.7	90.5*	9.3
O=[N+]([O-])c1ccc(/C=C/c2ccncc2)cc1	nt	nt	nt	18.3
COc1ccccc1/C=C\C(=O)NCC(=O)N/N=C(\C)Cc1ccccc1	nt	nt	nt	-14.8
Cc1cc(N/N=C/c2ccccc2Br)nc2ccccc12	6.6	70.1*	52.3*	16.9
Cc1cc(N=NC(=O)c2ccccc2)ccc1O	-11.9	33.2	85.6*	60.8
Cc1cccc(Nc2c3c(nc4ccccc24)CCC3)c1	nt	nt	nt	14.8
